These results are taken from PubChem BioAssay AID720540 (National Center for Advancing Translational Sciences (NCATS), 2013).

Each structure is given as a SMILES string. Hit rate of the full screen: of about 1,300 compounds, about 460 (35%) were called active. Inconclusive results (about 39%) are left out. Calls follow the shape of the dose curve; as a rule, active = well fitted inhibition curve with a large enough effect; inconclusive = small, poorly fitted or top-dose-only effect; inactive = flat fitted curve, though single readings scatter. This is one part of the list.

Protein phosphatase EYA2 (Homo sapiens), sequence (O00167 whole entry, looked up): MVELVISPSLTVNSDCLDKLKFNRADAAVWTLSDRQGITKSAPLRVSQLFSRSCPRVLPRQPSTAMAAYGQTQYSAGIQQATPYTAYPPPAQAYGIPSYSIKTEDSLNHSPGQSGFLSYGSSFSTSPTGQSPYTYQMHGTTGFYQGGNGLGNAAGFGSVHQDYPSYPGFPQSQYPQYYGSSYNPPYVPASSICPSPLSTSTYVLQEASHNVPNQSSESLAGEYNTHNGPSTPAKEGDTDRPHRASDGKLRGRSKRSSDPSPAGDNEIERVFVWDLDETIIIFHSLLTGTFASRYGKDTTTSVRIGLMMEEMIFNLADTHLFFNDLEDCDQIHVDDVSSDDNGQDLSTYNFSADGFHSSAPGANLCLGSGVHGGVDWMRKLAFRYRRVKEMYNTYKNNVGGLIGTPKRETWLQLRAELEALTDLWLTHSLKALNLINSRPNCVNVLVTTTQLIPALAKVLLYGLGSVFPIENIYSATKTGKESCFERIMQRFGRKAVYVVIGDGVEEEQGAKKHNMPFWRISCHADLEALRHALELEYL

The assay has as its target Protein phosphatase EYA2 (Homo sapiens) (UniProt O00167). In words: qHTS for Inhibitors of the Phosphatase Activity of Eya2: Confirmatory Assay for Cherry-picked Compounds. Also: nearly all actives have a fitted effect of over 65% in size.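 As to activity change, negative = inhibition: 0% = DMSO wells and -100% = EGTA control giving full inhibition.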 Particulars: purified EYA2 phosphatase activity, qHTS confirmation; series mostly up to 46.1 µM; activity change, negative = inhibition: at the top concentration. From the text:
The Eya protein family is an essential co-activator of the Six1 transcription factor. Six1 is a developmental gene that is abnormally re-expressed in a large percentage of breast cancers. This over-expression plays a causal role in the initiation and metastatic development of breast cancers. The Eya family of protein is also found to contain a unique HAD phosphatase domain with protein tyrosine phosphatase activity which can potentially play a role in Six1-mediated breast tumorigenesis. Recently, Eya2 is found to dephosphorylate the histone variant H2AX and direct cells towards DNA repair instead of apoptosis in the event of DNA damage.
A 1536 well format, fluorescence based qHTS assay was developed and used to target the phosphatase activity of Eya2 (AID 488837). Inhibitors found against Eya2 could serve as potential therapeutic tools to inhibit Six1-mediated breast tumorigenesis and to increase the efficiency of radiation and certain chemo therapy. This assay assessed the activity of the primary screen cherry-picked compounds against Eya2. Inhibition is the desired outcome for this assay.
NIH Chemical Genomics Center [NCGC]
NIH Molecular Libraries Probe Centers Network [MLPCN]
Assay Submitter (PI): Rui Zhao, University of Colorado Denver
Eya2 enzyme and 3-O-methyl-fluorescein phosphate (OMFP) substrate working solutions were reconstituted in the buffer reagent consist of 50 mM HEPES pH 7.5, 50 mM NaCl, […], 0.05% BSA and 1 mM DTT. One and a half microliter of 0.2 uM Eya2 working solution was dispensed in a 1536 well Greiner plate (black, medium bind). Twenty-three nanoliter of test compounds and control compound EGTA was transferred to the assay plate using the Kalypsys robotic system equipped with a 1536 pin head. The plate was incubated at room temperature for 10 minutes. One and a half microliter of the 50 uM the OMFP substrate was then dispensed to the assay plate and incubated at room temperature for additional 10 min. The fluorescence signal was read using the PerkinElmer ViewLux plate reader using a 485 nm excitation and 525 nm emission filters. The data was normalized to the positive control for maximum inhibition and DMSO treated wells as negative control.
In general terms: qHTS replaces the single test concentration by a dilution series.
With `CC(=O)N1CCN(/[N+]([O-])=N/Oc2ccc([N+](=O)[O-])cc2[N+](=O)[O-])CC1`, the Potency is 19 µM (active).

As for `Cc1ccc(NC(=O)c2cc3c(CO)cnc(C)c3oc2=Nc2cccc(C(N)=O)c2)cc1`, the “activity change, negative = inhibition” value is -28.9% (inactive).

Take `COc1ccc(C(NC(C)=O)c2ccc3cccnc3c2O)cc1OC` (stereo not drawn): the Potency is 1.69 µM (active).

On to `CSc1cccc(NC(=O)CCCOc2cc(=O)n(C)c3ccccc23)c1`, for which the “activity change, negative = inhibition” value was -27.4% (inactive).

Regarding `CCC(=O)N1c2ccc(S(=O)(=O)N3CCN(c4ccc([N+](=O)[O-])cc4)CC3)cc2CC1C` (stereo not drawn), the “activity change, negative = inhibition” value was -21.1% (inactive).

Turning to `CCOc1ccc(Nc2cc3n(c(=O)n2)CCc2cc(OC)c(OC)cc2-3)cc1`, the Potency was 6.75 µM (active).

With `Cc1cc(C)c(C#N)c(Sc2nnnn2-c2ccccc2)n1`, the “activity change, negative = inhibition” value is -3.69% (inactive).

In the case of `COc1ccc(-c2cc(C3CCNCC3)[nH]n2)cc1`, the “activity change, negative = inhibition” value is -8.52% (inactive).

Consider `C[C@@]12CCC=C[C@H]1[C@H](c1ccc3ccccc3c1/C=C/c1ccccc1)N(Cc1ccccc1)C2=O`, for which the “activity change, negative = inhibition” value was -29.4% (inactive).

As for `Nc1c(N=Nc2ccc([N+](=O)[O-])cc2)c(S(=O)(=O)O)cc2cc(S(=O)(=O)O)c(/C=C/c3ccccc3)c(O)c12`, the Potency was 7.57 µM (active).

`O=C(CSc1nnc2c(n1)[nH]c1ccccc12)Nc1ccc(S(=O)(=O)Nc2ncccn2)cc1`: the Potency is 5.36 µM (active).

Turning to `Cc1cc(C(=O)c2ccccc2)cc(C)c1O`, the Potency is 1.9 µM (active).

`Cc1cc(C)c2nc(SCC(=O)N(C)C3CCS(=O)(=O)C3)cc(C)c2c1` (stereo not drawn): the “activity change, negative = inhibition” value is 17.5% (inactive).

Regarding `FC(F)(F)c1ccc(CN2C[C@@H]3C(c4ccc(Cl)nc4)C4(c5cccnc5)CC3(C4)[C@H]2c2ccccc2)cc1` (stereo partly drawn), the “activity change, negative = inhibition” value was -20.4% (inactive).

On to `CS(=O)(=O)c1ccc(C(=O)Nc2nc(-c3ccco3)c(-c3ccco3)s2)cc1`, for which the Potency was 12 µM (active).

Turning to `N#C/C(=C/c1ccc(OC(=O)c2ccc(Br)s2)cc1)c1nc2ccccc2[nH]1`, the “activity change, negative = inhibition” value was -20.4% (inactive).

Turning to `COc1cc2[nH]cc(C(=O)NCc3ccccc3)c(=O)c2cc1OC`, the Potency was 5.36 µM (active).

In the case of `CC(=O)Oc1cccc(C(=O)Nc2cccc(C(=O)Nc3ccccc3C(=O)O)c2)c1`, the Potency is 15.1 µM (active).

For `Cc1ccc(CN2CCN(/N=C/c3ccc(C)s3)CC2)c(C)c1`, the Potency is 15.1 µM (active).

For the molecule `Cc1ccc(NC(=O)CSc2cccc3cccnc23)c(C)c1`, the Potency was 5.36 µM (active).

Consider `O=C(Oc1ccc(C(=S)N2CCOCC2)cc1)c1ccccc1[N+](=O)[O-]`, for which the Potency was 13.5 µM (active).

Consider `CCCCC(=O)NC(c1ccco1)c1cc(Cl)c2cccnc2c1O` (stereo not drawn), for which the Potency was 3.38 µM (active).

For the molecule `Fc1ccc(-c2ccc(CNCc3ccccn3)o2)cc1`, the Potency was 19 µM (active).

In the case of `CCC(=O)c1cn(CC(=O)Nc2c(C)cccc2C)c2ccccc12`, the “activity change, negative = inhibition” value was -9.78% (inactive).

Regarding `CCN(CC)c1ccc(NC(=S)NC(=O)c2cccs2)cc1`, the Potency is 13.5 µM (active).

In the case of `N#C/C(=C\C1=C(N2CCOCC2)C(=C\c2ccccc2)/CC1)C(=O)Nc1ccccc1F`, the Potency is 1.07 µM (active).

Regarding `CC(=O)Oc1ccc(C(=O)OCC(=O)c2c(N)n(C)c(=O)n(C)c2=O)cc1OC(C)=O`, the Potency was 4.78 µM (active).

As for `O=C(C[n+]1ccccc1)c1ccc(O)c(O)c1`, the “activity change, negative = inhibition” value is -16.6% (inactive).

On to `CN1C=C/C(=C\c2cc[n+](C)c3ccccc23)c2ccccc21`, for which the Potency is 16.9 µM (active).

Take `O=C1c2ccccc2C(=O)c2c(Nc3ccc(CCO)cc3)ccc(O)c21`: the Potency is 6.01 µM (active).

`O=C(NN1C(=O)/C(=C/C=C/c2ccco2)SC1=S)c1ccncc1`: the Potency is 6.01 µM (active).

For `Cc1cc(Nc2ccccc2C(=O)O)n(-c2cccc(Cl)c2)n1`, the Potency was 6.75 µM (active).

Take `O=C(Oc1ccc(C(=S)N2CCOCC2)cc1)c1ccccc1`: the Potency was 16.9 µM (active).

With `COc1cccc(N2CCN(c3ccc4nnc(CCC(=O)Nc5cccc(C(C)=O)c5)n4n3)CC2)c1`, the “activity change, negative = inhibition” value is -6.09% (inactive).

`CCOc1ccc(NC(=O)COc2cccc3cccnc23)cc1S(=O)(=O)N1CCCC1`: the Potency was 19 µM (active).

For the molecule `CCCc1ccc(C#N)c(SC2CC(=O)N(c3ccc(OC)cc3)C2=O)n1` (stereo not drawn), the “activity change, negative = inhibition” value is -24.4% (inactive).

As for `COc1cc(OC)c(OC)cc1/C=C/c1nccc2ccccc12`, the Potency is 7.57 µM (active).

In the case of `O=C(NN1C(=O)/C(=C\c2ccc(O)c([N+](=O)[O-])c2)SC1=S)c1ccccc1Cl`, the Potency is 12 µM (active).

With `O=C1C=CC(=O)c2c(O)c(N3CCN(CCOCCO)CC3)c(Br)c(O)c21`, the Potency is 13.5 µM (active).

For the molecule `CCC(=O)NC(c1ccc(OC)c(OC)c1)c1cc(Cl)c2cccnc2c1O` (stereo not drawn), the Potency is 1.69 µM (active).

As to `Cc1cc(NC(=O)c2cccc(N3C(=O)CCC3=O)c2)no1`, the “activity change, negative = inhibition” value was -4.17% (inactive).

Turning to `CCOC(=O)Cc1nnc(NC(=O)CSc2nnc3c4ccccc4n(C)c3n2)s1`, the Potency is 16.9 µM (active).

As for `CCC(=O)NC(=S)Nc1ccc(NC(=O)COc2ccc([N+](=O)[O-])cc2)cc1`, the “activity change, negative = inhibition” value is -14.9% (inactive).

Regarding `O=C(CCS(=O)(=O)c1ccc(F)cc1)Nc1nc(-c2ccccn2)cs1`, the Potency was 13.5 µM (active).

As to `O=C(O)CC(C(=O)O)N1C(=O)/C(=C/C=C/c2ccco2)SC1=S` (stereo not drawn), the Potency was 3.79 µM (active).

Take `COc1ccc(-c2cn(Cc3ccc4c(c3)C(=O)c3ccccc3C4=O)nn2)cc1`: the “activity change, negative = inhibition” value is -4.41% (inactive).

As to `Clc1ccc(-n2nnnc2-c2cnc3ccccc3c2-c2ccccc2)cc1`, the “activity change, negative = inhibition” value is -27.9% (inactive).

As for `O=C(CSc1nnc2c3ccccc3c3ccccc3c2n1)Nc1ccccc1F`, the Potency is 7.57 µM (active).
